Measurements published in PubChem BioAssay (NCI).
About 83,000 compounds went through this panel and 20% of them were active in at least one assay; those are over-represented in the sample as a whole.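 Activity criterion: percent growth below 10, measured after cells in 96-well plates were exposed to a single compound concentration for 48 hours.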 The source made the active and inactive calls.

Key:
Test in all cases: NCI-60 one-dose screen, 48 h (100 = growth as untreated, 0 = no growth, -100 = all killed)
Conditions in all cases: 10 µM
BT-549 breast = system: BT-549 breast
MDA-MB-435 melanoma = system: MDA-MB-435 melanoma
SW-620 colon = system: SW-620 colon
MCF7 breast = system: MCF7 breast
HCT-116 colon = system: HCT-116 colon
HCC-2998 colon = system: HCC-2998 colon
KM12 colon = system: KM12 colon

Measured: growth

CC(=O)[C@H]1CC[C@H]2[C@@H]3CCC4=CC(=O)C=C[C@]4(C)[C@H]3CC[C@]12C
inactive: BT-549 breast 98% | MDA-MB-435 melanoma 98.7% | SW-620 colon 108% | MCF7 breast 97.9% | HCT-116 colon 85.6% | HCC-2998 colon 99.2% | KM12 colon 107%

COc1ccc2c(c1OC)O/C(=C\c1ncc([N+](=O)[O-])n1C)C2=O
inactive: MCF7 breast 28.9% | HCC-2998 colon 34.6% | KM12 colon 43.1%
active: BT-549 breast -41.3% | MDA-MB-435 melanoma -76.4% | SW-620 colon -21.2% | HCT-116 colon 4.48%

COc1ccc(-c2cc(-c3ccc(N(C)C)cc3)c(C#N)c(N3CCCC3)n2)cc1
inactive: BT-549 breast 74.4% | MDA-MB-435 melanoma 90.4% | SW-620 colon 94.4% | MCF7 breast 103% | HCT-116 colon 67.7% | HCC-2998 colon 83.6% | KM12 colon 95.4%

Cc1ncc(-c2ccoc2)c(NC2CCCCCC2)n1
inactive: BT-549 breast 115% | MDA-MB-435 melanoma 110% | SW-620 colon 111% | MCF7 breast 112% | HCT-116 colon 99.8% | HCC-2998 colon 105% | KM12 colon 105%

Cc1nc2c(c(=O)[nH]1)OCN(Cc1ccccc1)C2
inactive: BT-549 breast 102% | MDA-MB-435 melanoma 112% | SW-620 colon 102% | MCF7 breast 102% | HCT-116 colon 100% | HCC-2998 colon 104% | KM12 colon 104%

CCN(CC)CCNC(=O)c1ccc(NC(C)=O)cc1
inactive: BT-549 breast 106% | MDA-MB-435 melanoma 101% | SW-620 colon 107% | MCF7 breast 101% | HCT-116 colon 105% | HCC-2998 colon 102% | KM12 colon 108%

CC(=O)/C(=C/c1ccccc1)C(=O)CC(C)C
inactive: BT-549 breast 98.8% | MDA-MB-435 melanoma 54.3% | SW-620 colon 24.7% | MCF7 breast 50.4% | HCT-116 colon 27.7% | HCC-2998 colon 105% | KM12 colon 72.2%

O=c1c2ccccc2nc(SCCN2CCCCC2)n1CCc1ccccc1
inactive: BT-549 breast 86.3% | MDA-MB-435 melanoma 95.9% | SW-620 colon 89.9% | MCF7 breast 63.3% | HCT-116 colon 74% | HCC-2998 colon 97.9% | KM12 colon 94.2%

Nc1c(C(=O)Nc2ccccc2Cl)sc2nc3c(cc12)C(=O)CCC3
inactive: BT-549 breast 61.2% | SW-620 colon 29% | MCF7 breast 16.1% | HCT-116 colon 76.5% | HCC-2998 colon 63.2% | KM12 colon 28.5%
active: MDA-MB-435 melanoma -53.3%

CCN(CC)CCOc1nc2cc(OC)c(OC)cc2c2c1-c1ccc(OC)cc1C2=O
inactive: BT-549 breast 81.3% | MDA-MB-435 melanoma 86.2% | SW-620 colon 45.4% | MCF7 breast 35% | HCT-116 colon 47.4% | HCC-2998 colon 82.6% | KM12 colon 64.7%

N=C1c2nc3n(c2C(=O)c2nc4n(c21)CCCC4)CCCC3
inactive: SW-620 colon 23.7% | HCT-116 colon 65.8% | HCC-2998 colon 87.3% | KM12 colon 66.7%
active: BT-549 breast -37.2% | MDA-MB-435 melanoma -82.5% | MCF7 breast -6.98%

Cc1cc(N(CCCNc2ccnc3cc(Cl)ccc23)Cc2ccc3c(c2)OCO3)nc(N2CCOCC2)n1
active: MDA-MB-435 melanoma -13.6% | HCT-116 colon 3.52%
inactive: BT-549 breast 12.3% | SW-620 colon 11.7% | MCF7 breast 31.9% | HCC-2998 colon 25.7% | KM12 colon 40.6%

CCCCCCN(CCCCCC)CC(O)c1ccc2c3c(cccc13)CC2 (stereo unspecified)
inactive: BT-549 breast 62.8% | MDA-MB-435 melanoma 42.9% | SW-620 colon 19.2% | MCF7 breast 54.2% | HCT-116 colon 17.4% | HCC-2998 colon 20.3% | KM12 colon 58%

CCCN(CCC)CCC(O)c1cc2c(c3ccccc13)CCCC2 (stereo unspecified)
inactive: BT-549 breast 92.5% | MDA-MB-435 melanoma 97.7% | SW-620 colon 94.1% | MCF7 breast 82.4% | HCT-116 colon 70.3% | HCC-2998 colon 87.6% | KM12 colon 101%

Nc1c(C(=O)Nc2cccc(Br)c2)sc2nc3c(cc12)C(O)CCC3 (stereo unspecified)
inactive: BT-549 breast 45.2% | SW-620 colon 36.4% | MCF7 breast 21% | HCT-116 colon 16.4% | HCC-2998 colon 31.5% | KM12 colon 22.8%
active: MDA-MB-435 melanoma -42.1%

Nc1c(C(=O)Nc2ccccc2)sc2nc3c(cc12)CCCC3
inactive: BT-549 breast 66.6% | SW-620 colon 34.4% | MCF7 breast 15.6% | HCT-116 colon 25.5% | HCC-2998 colon 24.5% | KM12 colon 31.1%
active: MDA-MB-435 melanoma -30.6%

Nc1ccc2c(c1)C1(CCC2)NC(=O)NC1=O (stereo unspecified)
inactive: BT-549 breast 102% | MDA-MB-435 melanoma 102% | SW-620 colon 104% | MCF7 breast 97.2% | HCT-116 colon 101% | HCC-2998 colon 115% | KM12 colon 102%

Oc1[nH]c2ccc(Cl)cc2c1/C=c1/ccc2c(c1)N=C(c1cc(F)cc(F)c1)N=2
inactive: BT-549 breast 81.9% | SW-620 colon 53.8% | HCT-116 colon 52.2% | HCC-2998 colon 86.2% | KM12 colon 44.4%
active: MDA-MB-435 melanoma 1.43% | MCF7 breast 5.27%

O=S(=O)(NCCCNc1nccc(-c2c(-c3ccc(F)cc3)nc3sccn23)n1)c1ccc(F)cc1
inactive: BT-549 breast 52.8% | MDA-MB-435 melanoma 20.6% | SW-620 colon 47.1% | MCF7 breast 32.8% | HCT-116 colon 28.9% | HCC-2998 colon 37.6% | KM12 colon 27.8%

CCCCC(CCCCCC(CCCC)NCc1ccc2c(c1)OCO2)NCc1ccc2c(c1)OCO2 (stereo unspecified)
active: BT-549 breast -65.7% | MDA-MB-435 melanoma -82.4% | SW-620 colon -100% | MCF7 breast -100% | HCT-116 colon -100% | HCC-2998 colon -100% | KM12 colon -100%

Cc1cc(=O)[nH]c(N/N=C/c2ccccc2O)n1
active: MCF7 breast 4.95% | HCT-116 colon 8.06%
inactive: BT-549 breast 101% | MDA-MB-435 melanoma 72.1% | SW-620 colon 56.5% | HCC-2998 colon 54.3% | KM12 colon 51.2%

Nc1ncn(C2OC(CO)C(O)C2O)c(=O)n1 (stereo unspecified)
active: BT-549 breast -9.44% | MDA-MB-435 melanoma 3.05% | HCT-116 colon -32% | HCC-2998 colon -1.48% | KM12 colon -15.8%
inactive: SW-620 colon 29.3% | MCF7 breast 11.5%

Cc1cc(N(CCCNc2ccnc3cc(Cl)ccc23)Cc2ccc3c(c2)OCO3)nc(N2CCCCC2)n1
active: BT-549 breast -24% | MDA-MB-435 melanoma -74.6% | SW-620 colon -39.4% | MCF7 breast -14.3% | HCT-116 colon -43.9% | HCC-2998 colon -57.6%
inactive: KM12 colon 10.4%

COc1ccc2c(c1)sc1nc(-c3ccccc3)c(-c3ccc(O)c(OC)c3)n12
inactive: BT-549 breast 68.2% | SW-620 colon 39.9% | MCF7 breast 93.4% | HCT-116 colon 33.2% | HCC-2998 colon 42.5% | KM12 colon 37.1%
active: MDA-MB-435 melanoma -24.6%

O=C(Nc1cccc(-n2cc(-c3ccncc3)c(-c3ccc(O)c(Cl)c3)n2)c1)c1ccc(N2CCOCC2)c(C(F)(F)F)c1
inactive: BT-549 breast 47.2% | MDA-MB-435 melanoma 53.9% | SW-620 colon 36.3% | MCF7 breast 24.6% | HCT-116 colon 26.7% | HCC-2998 colon 23.6% | KM12 colon 14.9%

Nc1ncnc2[nH]c(=O)[nH]c12
inactive: BT-549 breast 122% | MDA-MB-435 melanoma 96.4% | SW-620 colon 110% | MCF7 breast 100% | HCT-116 colon 91.3% | HCC-2998 colon 111% | KM12 colon 99.8%

Cc1ccc(Nc2nnc(-c3cc(-c4ccncc4)n(-c4ccccc4)n3)s2)cc1
inactive: BT-549 breast 64.8% | MDA-MB-435 melanoma 78.3% | SW-620 colon 94% | MCF7 breast 80.3% | HCT-116 colon 51.3% | HCC-2998 colon 57.1% | KM12 colon 50.8%

COc1ccc(Nc2cc(C)nc(NCCCNc3ccnc4cc(Cl)ccc34)n2)cc1
inactive: KM12 colon 20%
active: BT-549 breast -82.9% | MDA-MB-435 melanoma -92.4% | SW-620 colon -56.7% | MCF7 breast -48.8% | HCT-116 colon -96.6% | HCC-2998 colon -70%

COc1cc(-c2nc(-c3nnc(-c4ccc(F)c(Cl)c4)o3)c3ccccn23)cc(OC)c1OC
inactive: MDA-MB-435 melanoma 49.8% | SW-620 colon 58.7% | MCF7 breast 15.5% | HCC-2998 colon 64.1%
active: BT-549 breast 2.74% | HCT-116 colon -31.5% | KM12 colon 5.68%

N#CC1=C(Nc2ccccc2Cl)SC(c2ccccc2O)NC1=O (stereo unspecified)
inactive: BT-549 breast 111% | MDA-MB-435 melanoma 120% | SW-620 colon 105% | MCF7 breast 105% | HCT-116 colon 109% | HCC-2998 colon 109% | KM12 colon 116%

CCN1Cc2c(/C=C/c3ccccc3)nc3ccc(OC)cc3c2N(c2cccc(Cl)c2)C1
inactive: BT-549 breast 95.2% | MDA-MB-435 melanoma 76.1% | SW-620 colon 67.4% | MCF7 breast 78.5% | HCT-116 colon 45.8% | HCC-2998 colon 86% | KM12 colon 94.2%

O=C1/C(=C/c2ccc([N+](=O)[O-])o2)Oc2ccccc21
active: BT-549 breast -51.3% | MDA-MB-435 melanoma -70.9% | SW-620 colon -77.6% | MCF7 breast 7.13% | HCT-116 colon -56% | HCC-2998 colon -1.7%
inactive: KM12 colon 48.3%

Clc1cc2c(c(CSc3nc4ccccc4n4cccc34)c1)OCOC2
active: MCF7 breast 8.11%
inactive: BT-549 breast 81.2% | MDA-MB-435 melanoma 92.2% | SW-620 colon 94.4% | HCT-116 colon 80% | HCC-2998 colon 85.4% | KM12 colon 88.4%
